The source of these data is PubChem BioAssay (NCATS).

Several values for one entry are separate records, joined by “and”; a condition that tells them apart may be missing. Equal entries are not always repeated. Records with an inconclusive call do not appear. Activity calls are given as the source filed them. Unless noted, calls follow the shape of the dose curve; as a rule, active = well fitted curve in the direction sought with a large enough effect; inconclusive = small, poorly fitted or top-dose-only effect, or another doubt; inactive = no such curve, though single readings can be large; an effect the other way counts as inactive or inconclusive.

Assay [1] in a line: qHTS to identify inhibitors of the type 1 interferon - major histocompatibility complex class I in skeletal muscle: primary screen against the NCATS Mechanism Interrogation Plate v5.0 (MIPE) Libary (AID 1347411). Also: nearly all actives have a fitted effect of over 65% in size. Also: potency is read from the fitted curve at half-maximal effect.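 As to activity change, negative = inhibition: plate controls were vehicle for no effect and reference inhibitor for full effect.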 The gist of the method:
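Luminescence from HiBiT-tagged endogenous HLA-B*08:01 served as the MHC class I read-out. CRISPR-engineered C25cl48 human myoblasts received 4.0 ng/ml IFN-beta plus compound for 24 hrs, with an 11-point, 1:3 series topping at 46 uM final.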
(In general: In qHTS, concentration-response curves come from the screen itself.)

Assay [2] in a line: Primary qHTS for inhibitors of nuclear receptor binding SET domain protein 2 (NSD2) in an isogenic RCH-ACV NSD2 p.E1099K mutant (9B) (AID 1645876). Also: nearly all actives have a fitted effect of over 70% in size. Also: potency is read from the fitted curve at half-maximal effect. As to activity change, negative = viability loss: % is scaled to controls: 0 for no effect and ±100 for the full control effect.
Assay [3] in a line: Primary qHTS for inhibitors of nuclear receptor binding SET domain protein 2 (NSD2) in an RCH-ACV wild type WT cells (2C) (AID 1645877). Also: nearly all actives have a fitted effect of over 70% in size. Also: potency is read from the fitted curve at half-maximal effect. As to activity change, negative = cell killing: % is scaled to controls: 0 for no effect and ±100 for the full control effect.
For assay [4], the target named is Glutathione peroxidase 1 (Homo sapiens) (UniProt P07203). Kind of assay: Primary qHTS Assay for Inhibitors of Recombinant Selenoprotein Glutathione Peroxidase 1 (GPX1) (AID 1845191). Also: nearly all actives have a fitted effect of over 65% in size. The gist of the method:
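Recombinant GPX1 (10 nM final) was preincubated with compound for 30 min at room temperature, then reacted with 1 mM GSH, 0.5 mM CHP, 0.5 mM NADPH and 100 nM glutathione reductase; NADPH fluorescence (340/450 nm) was read at 0 and 15 min.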

Assay [5] has as its target Phospholipid hydroperoxide glutathione peroxidase GPX4 (Homo sapiens) (UniProt P36969). Kind of assay: Primary qHTS Assay for Inhibitors of Recombinant Selenoprotein Glutathione Peroxidase 4 (GPX4) (AID 1845192). Also: nearly all actives have a fitted effect of over 65% in size. As to activity change, negative = inhibition: series mostly up to about 50 µM; % is scaled to controls: 0 for no effect and ±100 for the full control effect. Conditions: outcome: dose series up to 50 µM unless noted. An outline of the steps:
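GR-coupled readout: 100 nM GR, 1 mM GSH, 0.5 mM NADPH; NADPH fluorescence (ex 340/em 450 nm) read at t=0 and after 15 min RT. GPX4 200 nM, preincubated 30 min with compound; substrate 0.5 mM CHP.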

Assay [6] in a line: qHTS drug screen for cell cycle checkpoint inhibitors in PARPi-resistant BRCA-mutant ovarian cancer cell lines. (AID 1963452; calls by dose curve; also: potency is read from the fitted curve at half-maximal effect). Particulars: PEO1/OlaR viability, CellTiter-Glo luminescence, 96 h; for Z-AUC: stronger effect = lower value. The gist of the method: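 PEO1, PEO4 and PEO1/OlaR ovarian cancer cells, 600 per well, exposed 96 h at 37C to a dilution series. Viability read by CellTiter-Glo luminescence, normalized to DMSO and empty wells; activity summarized as Z-AUC.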

Setting [7] is: measured here: PEO1 parental Z-AUC.

Chain of Glutathione peroxidase 1 (Homo sapiens) (P07203 whole entry, looked up): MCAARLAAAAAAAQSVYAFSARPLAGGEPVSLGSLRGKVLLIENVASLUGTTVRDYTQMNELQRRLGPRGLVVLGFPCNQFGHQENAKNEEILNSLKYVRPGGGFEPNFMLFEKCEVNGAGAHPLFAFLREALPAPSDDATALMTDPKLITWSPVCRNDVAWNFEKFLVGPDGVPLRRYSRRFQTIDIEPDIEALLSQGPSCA
Chain of Phospholipid hydroperoxide glutathione peroxidase GPX4 (Homo sapiens) (P36969 whole entry, looked up): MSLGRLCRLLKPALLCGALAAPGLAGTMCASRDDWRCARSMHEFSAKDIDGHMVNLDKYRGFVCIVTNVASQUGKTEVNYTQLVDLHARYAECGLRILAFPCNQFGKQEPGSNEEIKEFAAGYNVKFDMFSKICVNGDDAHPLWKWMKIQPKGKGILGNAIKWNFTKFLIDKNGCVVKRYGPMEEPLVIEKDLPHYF

As for `CNC(=O)Cn1cc(-c2ccc3c(c2)C(F)CC32NC(=O)N(CC(=O)N(Cc3ccc(F)cc3)[C@@H](C)C(F)(F)F)C2=O)cn1` (some centres not stated), the Potency result in assay [1], in assay [4] and in assay [5] was “inactive” in each case. Also, the Potency in assay [2] is 0.0525 µM (active); in assay [3], 0.0661 µM (active). Besides, the Z-AUC is 0.811 (inactive) and 1.3 (inactive) in assay [6]; 0.434 and 1.73 in assay [6] (setting [7]); 0.0101 and 0.997 in assay [6] (measured here: PEO4 Z-AUC).
For the compound `Nc1n[n+]([O-])c2ccccc2[n+]1[O-]`, the Potency entry in assay [1], in assay [4] and in assay [5] was “inactive” throughout. Also, the figures for the Potency in assay [2] and in assay [3] were 18.6 µM (active) and 10.5 µM (active), respectively. Moreover, the Z-AUC in assay [6] is -0.469 (inactive); in assay [6] (setting [7]) it was -1.12; in assay [6] (measured here: PEO4 Z-AUC) it was -1.08.
As to `Cc1nc(NC(=O)N2CCC[C@H]2C(N)=O)sc1-c1csc(C(C)(C)C)n1`, the Potency entry in assay [1], in assay [4] and in assay [5] was “inactive” each time. In addition, the Potency in assay [2] is 5.25 µM (active); in assay [3], 4.68 µM (active). In addition, the Z-AUC in assay [6] is 0.111 (inactive); in assay [6] (setting [7]), 0.231; in assay [6] (measured here: PEO4 Z-AUC), 0.403.
As for `Cc1c(Cl)cccc1S(=O)(=O)Nc1nc(CCN2CCOCC2=O)cs1`, the Potency entry in assay [1], in assay [2], in assay [3], in assay [4] and in assay [5] was “inactive” throughout. Moreover, the Z-AUC in assay [6] is 0.943 (inactive); in assay [6] (setting [7]) it was 0.512; in assay [6] (measured here: PEO4 Z-AUC), 0.46.
Consider `COc1cc2c3c(n(CCCN4CCOCC4)c(=O)c2cc1OC)-c1cc2c(cc1C3=O)OCO2`, for which the Potency result in assay [1], in assay [4] and in assay [5] was “inactive” in each case. The Potency is 0.372 µM (active) in assay [2] and 0.209 µM (active) in assay [3]. The Z-AUC in assay [6] is -2.49 (inactive); in assay [6] (setting [7]) it was -2.16; in assay [6] (measured here: PEO4 Z-AUC), -0.656.
For `CC(C)(O)CS(=O)(=O)Nc1ccc2c(c1)CCN(C(=O)COc1cccnc1)C2`, the Potency result in assay [1], in assay [4] and in assay [5] was “inactive” each time. In addition, the results for the Potency in assay [2] and in assay [3] were 0.0372 µM (active) and 0.0332 µM (active), respectively. In addition, the Z-AUC in assay [6] was -2.38 (inactive); in assay [6] (setting [7]), -2.73; in assay [6] (measured here: PEO4 Z-AUC) it was -2.65.
Take `CCOC(=O)N[C@@H]1CC[C@@H]2[C@@H](C1)C[C@H]1C(=O)O[C@H](C)[C@H]1[C@H]2/C=C/c1ccc(-c2cccc(F)c2)cn1`: the Potency result in assay [1], in assay [4] and in assay [5] was “inactive” in each case. The Potency was 18.6 µM (active) in assay [2] and 13.2 µM (active) in assay [3]. The Z-AUC in assay [6] was 0.314 (inactive); in assay [6] (setting [7]), 1.37; in assay [6] (measured here: PEO4 Z-AUC), 1.33.
For `C=CC(=O)N1CCC(CNc2ncnc(N)c2-c2ccc(Oc3ccccc3)cc2)CC1`, the Potency result in assay [1], in assay [4] and in assay [5] was “inactive” each time. For the same compound, the Potency was 16.6 µM (active) in assay [2] and 5.9 µM (active) in assay [3]. In addition, the Z-AUC in assay [6] was 1.54 (inactive); in assay [6] (setting [7]) it was 1.18; in assay [6] (measured here: PEO4 Z-AUC), 1.23.
With `CC(C)(C)C(=O)N1N=CC[C@H]1c1ccccc1`, the Potency entry in assay [1], in assay [2], in assay [3], in assay [4] and in assay [5] was “inactive” in each case. For the same compound, the Z-AUC in assay [6] was -0.69 (inactive); in assay [6] (setting [7]) it was -0.909; in assay [6] (measured here: PEO4 Z-AUC), -0.663.
Regarding `CC1(C)CCC2(CC1)N[C@@H](C(=O)N[C@@H]1CC[C@@H](C(N)=O)OC1)[C@H](c1ccnc(Cl)c1F)[C@]21C(=O)Nc2cc(Cl)ccc21`, the Potency in assay [1] is 17.9 µM (active); in assay [2], 0.319 µM (active); in assay [3], 0.201 µM (active). In addition, the Potency result in assay [4] and in assay [5] was “inactive” in each case. Also, the values for the Z-AUC in assay [6], in assay [6] (setting [7]) and in assay [6] (measured here: PEO4 Z-AUC) were -0.537 (inactive), -0.326 and -0.309, respectively.
On to `CC(C)(C)c1[nH]cnc1/C=c1\[nH]c(=O)/c(=C/c2ccccc2)[nH]c1=O`, for which the Potency entry in assay [1], in assay [4] and in assay [5] was “inactive” in each case. Also, the figures for the Potency in assay [2], in assay [3] and in assay [6] were 0.118 µM (active), 0.118 µM (active) and 174 nM (active), respectively. Also, the Z-AUC in assay [6] (setting [7]) is -2.5; in assay [6] (measured here: PEO4 Z-AUC) it was -2.52.
As to `COCCOC(=O)N1CCN(S(=O)(=O)c2cc(F)c(Oc3ccc(Cl)cc3)c(F)c2)C(C(=O)NO)C1` (configuration not stated), the Potency was 18.6 µM (active) in assay [1], 5.9 µM (active) in assay [2] and 4.68 µM (active) in assay [3]. Besides, the Potency entry in assay [4] and in assay [5] was “inactive” throughout. Besides, the figures for the Z-AUC in assay [6], in assay [6] (setting [7]) and in assay [6] (measured here: PEO4 Z-AUC) were -1.01 (inactive), -1.23 and -1.17, respectively.
Turning to `CN(C)CCNC(=O)COc1c2cccc1Cc1cccc(c1OCC(=O)NCCN(C)C)Cc1cccc(c1OCC(=O)NCCN(C)C)Cc1cccc(c1OCC(=O)NCCN(C)C)C2`, in assay [1], the activity change, negative = inhibition is -36% [at 8.44 µM] (inactive). The activity change, negative = viability loss in assay [2] was 4.69% [at 9.23 µM] (inactive). Also, the activity change, negative = cell killing in assay [3] is 5.34% [at 9.23 µM] (inactive). The outcome was “inactive [at 9.52 µM]” in assay [4] and “inactive [at 9.73 µM]” in assay [5]. Also, the Z-AUC is -0.309 (inactive) in assay [6], -0.716 in assay [6] (setting [7]) and -0.127 in assay [6] (measured here: PEO4 Z-AUC).
Consider `C[C@H](NC(=O)[C@H]1NCC[C@@H]1O)c1ccc(-c2noc(CCC3CCCC3)n2)cc1`, for which the Potency result in assay [1], in assay [2], in assay [3], in assay [4] and in assay [5] was “inactive” each time. Further, the Z-AUC in assay [6] was 0.833 (inactive); in assay [6] (setting [7]), 0.65; in assay [6] (measured here: PEO4 Z-AUC), 0.666.
Take `O=C(NO)c1cnc(NC2(c3cccc(F)c3)CCCCC2)nc1`: the Potency entry in assay [1], in assay [4] and in assay [5] was “inactive” each time. The Potency in assay [2] and in assay [3] was 14.8 µM (active) in each case. Further, the Z-AUC in assay [6] was -1.41 (inactive); in assay [6] (setting [7]), -0.775; in assay [6] (measured here: PEO4 Z-AUC) it was -0.635.
Regarding `C=CC(=O)N1CCC(C2CCNc3c(C(N)=O)c(-c4ccc(Oc5ccccc5)cc4)nn32)CC1` (configuration not stated), the Potency result in assay [1], in assay [4] and in assay [5] was “inactive” in each case. In addition, the Potency in assay [2] was 14.8 µM (active); in assay [3], 6.61 µM (active). Also, the figures for the Z-AUC in assay [6], in assay [6] (setting [7]) and in assay [6] (measured here: PEO4 Z-AUC) were -0.181 (inactive), -0.23 and -0.000619, respectively.
Consider `CC1(C)S[C@H]2[C@H](NC(=O)[C@@H](N)c3ccc(O)cc3)C(=O)N2[C@H]1C(=O)O`, for which the Potency entry in assay [1], in assay [2], in assay [3], in assay [4] and in assay [5] was “inactive” in each case. Further, the Z-AUC is -0.122 (inactive) in assay [6], 0.11 in assay [6] (setting [7]) and 0.161 in assay [6] (measured here: PEO4 Z-AUC).
As for `COC(=O)[C@H]1[C@@H](O)[C@@]2(O)c3c(OC)cc(O[C@@H]4O[C@@H]([C@@H](O)CO)CO[C@H]4OC)cc3O[C@@]2(c2ccc(OC)cc2)[C@@H]1c1ccccc1`, the Potency result in assay [1], in assay [4] and in assay [5] was “inactive” throughout. Moreover, the values for the Potency in assay [2] and in assay [3] were 4.68 µM (active) and 2.95 µM (active), respectively. Besides, the results for the Z-AUC in assay [6], in assay [6] (setting [7]) and in assay [6] (measured here: PEO4 Z-AUC) were 1.19 (inactive), 0.913 and 0.648, respectively.
Consider `C[C@H](Nc1nc(N[C@H](C)C(F)(F)F)nc(-c2cccc(Cl)n2)n1)C(F)(F)F`, for which the Potency result in assay [1], in assay [2], in assay [3], in assay [4] and in assay [5] was “inactive” in each case. Further, the Z-AUC in assay [6] is -0.138 (inactive); in assay [6] (setting [7]), 0.592; in assay [6] (measured here: PEO4 Z-AUC), 0.804.
